Results filed as inconclusive are left out. Where a call stands in place of a potency, no number is given. Active and inactive are the calls of the source. The call rests on the fitted dose curve.
experiment: qHTS assay for small molecules that induce genotoxicity in human embryonic kidney cells expressing luciferase-tagged ATAD5 - cell viability (AID 651634); conditions: HEK293T ATAD5-luc cells viability, CellTiter-Fluor, 15.5 h; series mostly up to 83.3 µM; further: nearly all actives have a fitted effect of over 25% in size
Text: National Center for Advancing Translational Sciences [NCATS]
NIH Chemical Genomics Center [NCGC]
U.S. Environmental Protection Agency [EPA]
National Institutes of Environmental Health Sciences [NIEHS]
National Toxicology Program [NTP]
U.S. Food and Drug Administration [FDA]
Enhanced Level of Genome Instability Gene 1 (ELG1; human ATAD5) protein levels increase in response to various types of DNA damage. Using a luciferase reporter-gene tagged with ElG1, a cell-based assay [developed by Kyungjae Myung, NHGRI, NIH] was used to measure the induction of ATAD5 in human embryonic kidney cells (HEK293T). So, increase in luciferase activity can be used to identify the compounds that cause genetic stress. In addition to genotoxicity, these cells were also used to test for cytotoxicity by measuring the protease activity within live cells.
Tox21 Assay Protocol Summary:
For cytotoxicity screening, 2,000 cells in 5 uL/well were dispensed into white, solid-bottom 1536-well plates using a Multidrop Combi (Thermo Scientific) dispenser. Following transfer of 23 nL compound or DMSO vehicle by a pin tool, the plates were incubated 15.5 hr at 37C and 5% CO2. 1 ul CellTiter-Fluor reagent (Promega, Madison, WI) was then added to each plate and following 30 min incubation at 37C, fluorescence intensity was quantified on a ViewLux CCD-based plate reader.

Structure (SMILES) | Potency | activity, negative = cytotoxicity
CC(=O)Nc1ccc(OCC(O)CNC(C)C)cc1 (stereo not given) | inactive | 
COc1ccc2cc1Oc1cc3c(cc1OC)CC[N+](C)(C)[C@H]3Cc1ccc(cc1)Oc1c(OC)c(OC)cc3c1[C@@H](C2)[N+](C)(C)CC3 | inactive | 
COc1cc2c(cc1OC)-c1cc3ccc(OC)c(OC)c3c[n+]1CC2 | inactive | 
COCCOC[C@H](CC1(C(=O)NC2CCC(C(=O)O)CC2)CCCC1)C(=O)Oc1ccc2c(c1)CCC2 (stereo not given in full) | inactive | 
[K+] | inactive | 
O=C(O)c1cc(C(=O)O)cc(C(=O)O)c1 | inactive | 
C=COC(=O)C(C)(CC)CCC(C)C (stereo not given) | inactive | 
CC(C)(C)C(=O)c1ccccc1 | inactive | 
FB(F)F | inactive | 
CCCCc1ccc2c(n1)[C@@H](c1ccc(OC)cc1C[C@H](C)C(=O)O)[C@H](C(=O)O)[C@H]2c1ccc2c(c1)OCO2 | inactive | 
CCCCCCCCCCCCCCCCCCO | inactive | 
CCCCCCCCN1CCCC1=O | inactive | 
c1ccc2sc(SN3CCOCC3)nc2c1 | inactive | 
CCCCN(CCC(=O)OCC)C(C)=O | inactive | 
CCCCCC(C)N (stereo not given) | inactive | 
CCO[Si](OCC)(OCC)c1ccccc1 | inactive | 
CCC(C)(CCCC(C)C)OC(C)=O (stereo not given) | inactive | 
C[N+]1(C)CCCC(OC(=O)C(O)(c2ccccc2)c2ccccc2)C1 (stereo not given) | inactive | 
CC(=O)N[C@H]1[C@H]([C@H](O)[C@H](O)CO)OC(C(=O)O)=C[C@@H]1N=C(N)N | inactive | 
C=C[Si](OC(C)=O)(OC(C)=O)OC(C)=O | inactive | 

Structure (SMILES) | Potency | activity, negative = cytotoxicity
CN1CCN(c2cc3c(nn2)Oc2ccccc2N3C)CC1 | inactive | 
C=CCCC(=O)O | inactive | 
CN(C)[C@@H]1C(=O)C(C(=O)NCN2CCCC2)=C(O)[C@@]2(O)C(=O)C3=C(O)c4c(O)cccc4[C@@](C)(O)C3C[C@@H]12 (stereo not given in full) | inactive | 
CC(C)(C)OC(=O)c1cccc(N)c1 | inactive | 
CCOc1ccc2nc(S(N)(=O)=O)sc2c1 | inactive | 
CC(=O)NC(=O)c1ccccc1O | inactive | 
CN1C(C)(C)CC(O)CC1(C)C | inactive | 
CC(=O)c1ccccc1[N+](=O)[O-] | inactive | 
C[N+](C)(C)CCCCCCCCCC[N+](C)(C)C | inactive | 
CC[C@H]1OC(=O)[C@H](C)[C@@H](O[C@H]2C[C@@](C)(OC)[C@@H](O)[C@H](C)O2)[C@H](C)[C@@H](O[C@@H]2O[C@H](C)C[C@H](N(C)C)[C@H]2O)[C@](C)(OC)C[C@@H](C)C(=O)[C@H](C)[C@@H](O)[C@]1(C)O | inactive | 
Cc1ccc(C(=O)c2ccc(CC(=O)O)n2C)cc1 | inactive | 
NCCCC[C@H](N[C@@H](CCc1ccccc1)C(=O)O)C(=O)N1CCC[C@H]1C(=O)O | inactive | 
CCOC(=O)C1=NOC(c2ccccc2)(c2ccccc2)C1 | inactive | 
CC1=CC(=O)[C@H]2C[C@@H]1C2(C)C | inactive | 
CO[C@@]1(NC(=O)C(C(=O)O)c2ccc(O)cc2)C(=O)N2C(C(=O)O)=C(CSc3nnnn3C)CO[C@@H]21 (stereo not given in full) | inactive | 
CN1CCC(=C2c3ccccc3CCc3cccnc32)CC1 | inactive | 
NO | inactive | 
COc1c(N2CCNC(C)C2)c(F)cc2c(=O)c(C(=O)O)cn(C3CC3)c12 (stereo not given) | inactive | 
Cc1cc(C)c(N=Nc2c(O)c(S(=O)(=O)O)cc3cc(S(=O)(=O)O)ccc23)cc1C |  | -13.8% [at 8.08 µM] (inactive)
CCOC(=O)c1cnc2c(cnn2CC)c1NN=C(C)C | inactive | 
